This passage reports composite z-score, z-score and composite Z-score results from PubChem BioAssay.

Test [1] deals with Human papillomavirus type 1a protein E7 (residues 44-93). The experiment in a line: small molecules binding HPV E7 44-93 – biochemical, small-molecule microarray, residues 44-93, 635 nm fluorescence, primary screen (AID 1108).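 Also: E7 fragment applied at 1 µg/mL in TBST for 1 h at 4 C; score combines spot fluorescence with its signal to noise ratio.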 As to conditions: fluorescence 635 nm, higher = more signal.
The nature of test [2]: hepatitis C replication reporter changes, two-sided – Huh7 cells, luciferase reporter, HCV replication inhibitor project, primary screen (AID 1109).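 Also: huh7 hepatoma cells harbouring a luciferase neomycin HCV replicon reporter; luciferase luminescence as measure of HCV replicon replication; test concentration not given here.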 As to conditions: Huh7 HCV replicon luciferase reporter, 48 h; higher = more signal.
Test [3] concerns the target Left-right determination factor 2 (Homo sapiens) (UniProt O00292). Put plainly: small molecules binding LEFTY2 protein – biochemical, small-molecule microarray, 635 nm fluorescence scan, primary screen (AID 1110). As to conditions: higher = more signal.
For test [4], the target named is Calmodulin-1 (Homo sapiens) (UniProt P0DP23). The experiment in a line: small molecules binding calmodulin-1 with EGTA – biochemical, small-molecule microarray, Cy5-labelled CALM1, profiling panel (AID 1111).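 Also: labelled calmodulin applied in Tris saline Tween buffer holding calcium plus EGTA and DTT.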 As to conditions: Cy5-CALM1 binding fluorescence, higher = more signal.
Test [5] shares this target. Put plainly: small molecules binding Ca-loaded calmodulin-1 – biochemical, small-molecule microarray, Cy5-labelled CALM1, plus calcium, artefact control for SMM control-protein annotation, profiling panel (AID 1112).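 Also: score merges spot fluorescence with signal to noise from triplicate slides.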 The note with it: Cy5-CALM1 binding fluorescence, higher = more signal.
Test [6] in a line: probe aWnt5a binding to arrayed compounds – biochemical, biotinylated probe, 635/667 nm fluorescence, primary screen (AID 1113).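 Also: score merges 667 nm fluorescence intensity with signal-to-noise per printed feature.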 As to conditions: small-molecule microarray, higher = more signal.
The nature of test [7]: probe aShh binding to arrayed compounds – biochemical, biotinylated probe, 635/667 nm fluorescence, primary screen (AID 1114).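 Also: probe is biotin-labelled aShh protein from a stem cell growth factor screen; measures binding of labelled protein to compounds printed on the slide; score merges feature fluorescence at 667 nm with signal-to-noise.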 As to conditions: small-molecule microarray, higher = more signal.
Test [8] in a line: probe aNog binding to arrayed compounds – biochemical, biotinylated probe, 635/667 nm fluorescence, primary screen (AID 1115).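 Also: probe is biotinylated aNog protein used at 0.15 µg/mL for 1 h at 4 C; z-score combines 667 nm fluorescence of each spot with its signal to noise.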 As to conditions: small-molecule microarray, higher = more signal.
The target of test [9] is Torsin-1A-interacting protein 1 (Homo sapiens) (UniProt Q5JTV8). The experiment in a line: compound microarray binding of lysate hLAP1 – cell lysate, small-molecule microarray, COS7 lysate, 635/667 nm fluorescence, primary screen (AID 1116). The note with it: 635 nm fluorescence, higher = more signal.
Torsin-1A-interacting protein 1 (Homo sapiens), sequence (Q5JTV8 whole entry, looked up): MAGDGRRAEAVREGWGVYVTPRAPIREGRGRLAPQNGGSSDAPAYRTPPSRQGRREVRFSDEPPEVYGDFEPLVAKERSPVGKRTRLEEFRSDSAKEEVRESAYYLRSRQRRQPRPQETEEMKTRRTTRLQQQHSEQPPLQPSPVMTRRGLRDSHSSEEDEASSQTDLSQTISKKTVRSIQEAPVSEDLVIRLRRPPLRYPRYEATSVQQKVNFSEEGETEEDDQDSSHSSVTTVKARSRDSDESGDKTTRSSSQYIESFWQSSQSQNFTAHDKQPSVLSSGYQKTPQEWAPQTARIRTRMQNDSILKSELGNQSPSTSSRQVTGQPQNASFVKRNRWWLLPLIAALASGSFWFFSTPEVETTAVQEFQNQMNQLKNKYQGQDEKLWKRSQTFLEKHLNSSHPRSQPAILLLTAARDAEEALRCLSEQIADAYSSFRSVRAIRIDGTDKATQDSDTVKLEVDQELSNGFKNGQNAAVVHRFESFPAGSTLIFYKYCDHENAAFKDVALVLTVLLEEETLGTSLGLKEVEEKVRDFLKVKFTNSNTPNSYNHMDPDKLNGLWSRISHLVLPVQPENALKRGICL
In test [10] the target is Alpha-bungarotoxin (Bungarus multicinctus) (UniProt P60615). The experiment in a line: compounds binding labelled alpha-BTX control protein – biochemical, small-molecule microarray, Alexa647 label, 635/667 nm fluorescence, artefact control for SMM control protein annotation, profiling panel (AID 1117). As to conditions: alpha-BTX-A647 binding fluorescence, higher = more signal.
Alpha-bungarotoxin (Bungarus multicinctus), sequence (P60615 whole entry, looked up): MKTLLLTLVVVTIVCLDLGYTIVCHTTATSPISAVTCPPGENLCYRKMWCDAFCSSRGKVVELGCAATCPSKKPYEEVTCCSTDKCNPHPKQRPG

For test [11], the target named is Albumin (Bos taurus) (UniProt P02769). The experiment in a line: compounds binding labelled BSA control protein – biochemical, small-molecule microarray, Alexa647 label, 635/667 nm fluorescence, artefact control for SMM control protein annotation, profiling panel (AID 1118).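 Also: score merges 667 nm emission intensity and signal-to-noise per printed compound spot.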 The note with it: BSA-A647 binding, fluorescence 635 nm, higher = more signal.
Albumin (Bos taurus), sequence (P02769 whole entry, looked up): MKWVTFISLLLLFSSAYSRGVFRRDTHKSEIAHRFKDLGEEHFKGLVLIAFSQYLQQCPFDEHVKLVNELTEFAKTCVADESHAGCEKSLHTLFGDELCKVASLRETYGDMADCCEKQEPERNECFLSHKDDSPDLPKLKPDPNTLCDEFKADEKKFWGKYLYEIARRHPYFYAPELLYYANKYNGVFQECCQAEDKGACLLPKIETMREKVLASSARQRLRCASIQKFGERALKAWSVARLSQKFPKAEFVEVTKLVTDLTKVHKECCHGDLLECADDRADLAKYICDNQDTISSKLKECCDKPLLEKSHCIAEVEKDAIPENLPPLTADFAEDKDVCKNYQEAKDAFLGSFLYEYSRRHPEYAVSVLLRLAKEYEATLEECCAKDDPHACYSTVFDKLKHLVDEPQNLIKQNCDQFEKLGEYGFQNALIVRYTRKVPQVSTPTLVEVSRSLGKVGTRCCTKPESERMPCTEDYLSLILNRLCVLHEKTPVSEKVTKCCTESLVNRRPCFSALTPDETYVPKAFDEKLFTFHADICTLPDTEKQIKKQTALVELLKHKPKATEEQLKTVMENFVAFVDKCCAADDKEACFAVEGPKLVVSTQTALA
Test [12] can be described thus: probe aXIP binding to arrayed compounds – biochemical, NeuroSMM set, 635/667 nm fluorescence, primary screen (AID 1119).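 Also: probe is the protein aXip251-270 applied at 1 µg/mL to compound-printed slides; binding of probe to printed compounds measured as 667 nm fluorescence plus signal to noise.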 The note with it: small-molecule microarray, higher = more signal, called active from +8 up or from −8 down.
Test [13] is described as follows: probe aNOTCH3 binding on compound microarray – biochemical, small-molecule microarray, 635/667 nm fluorescence, primary screen (AID 1120).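 Also: probe is a biotin-tagged antibody raised against NOTCH3 rather than NOTCH3 protein; score merges spot fluorescence near 667 nm with spot signal to noise.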 As to conditions: higher = more signal.
Test [14] in a line: probe aNOTCH2 binding on compound microarray – biochemical, small-molecule microarray, 635/667 nm fluorescence, primary screen (AID 1121).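 Also: score merges feature fluorescence read at 667 nm with its signal to noise.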 The note with it: higher = more signal.
For test [15], the target named is Carbonic anhydrase 2 (Homo sapiens) (UniProt P00918). Put plainly: compounds binding carbonic anhydrase 2 – biochemical, small-molecule microarray, Alexa647-labelled CAII, profiling panel (AID 1122). As to conditions: CAII-A647 binding fluorescence, higher = more signal.
The nature of test [16]: COS7 lysate on small-molecule microarray, probe aHis, 635 nm (AID 1123).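 Also: z-score combines 667nm fluorescence intensity with signal-to-noise per printed compound spot.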 As to conditions: COS7 cell lysate, fluorescence, higher = more signal.
Test [17] is described as follows: probe aLAP1 signal on lysate-treated microarray – cell lysate, small-molecule microarray, COS7 lysate, primary screen (AID 1124).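 Also: lysate comes from COS7 cells expressing LAP1 and is applied at 0.3 µg/mL; score merges spot fluorescence near 667 nm with signal-to-noise over triplicate slides.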 The note with it: probe aLAP1, fluorescence, higher = more signal.
In test [18] the test system is Sam68 (KHDRBS1). The experiment in a line: compounds binding KHDRBS1 protein – biochemical, small-molecule microarray, 635 nm fluorescence, primary screen (AID 1125).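 Also: score merges 667 nm channel intensity with signal to noise over triplicate slides.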 The note with it: higher = more signal.
In test [19] the test system is Chordin-like protein 2 (CHRDL2). Put plainly: compounds binding chordin-like 2 – biochemical, small-molecule microarray, 635 nm fluorescence, primary screen (AID 1126).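 Also: printed compound slides probed with Chrdl2 protein at 4 µg/mL for 1 h at 4 C; score merges 667 nm emission intensity with signal to noise over three replicate slides.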 The note with it: fluorescence 635 nm, higher = more signal.
Test [20] deals with Concanavalin-A (Canavalia ensiformis) (UniProt P02866). Put plainly: compounds binding concanavalin A lectin – biochemical, small-molecule microarray, Alexa647 label, 635 nm, artefact control for SMM control protein annotation, primary screen (AID 1127).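 Also: z combines 667 nm emission intensity with signal-to-noise across three replicate slides.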 The note with it: ConA-A647 binding fluorescence, higher = more signal.
Concanavalin-A (Canavalia ensiformis), sequence (P02866 whole entry, looked up): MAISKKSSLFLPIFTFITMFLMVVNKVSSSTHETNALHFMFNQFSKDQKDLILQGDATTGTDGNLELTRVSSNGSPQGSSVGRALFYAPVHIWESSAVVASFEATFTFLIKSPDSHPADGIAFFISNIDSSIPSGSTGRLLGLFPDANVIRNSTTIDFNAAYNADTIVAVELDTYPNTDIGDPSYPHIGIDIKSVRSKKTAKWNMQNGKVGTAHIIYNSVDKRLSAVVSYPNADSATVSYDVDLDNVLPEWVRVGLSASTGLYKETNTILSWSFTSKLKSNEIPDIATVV

Active and inactive are the calls of the source.

Left-right determination factor 2 (Homo sapiens), sequence (O00292 whole entry, looked up): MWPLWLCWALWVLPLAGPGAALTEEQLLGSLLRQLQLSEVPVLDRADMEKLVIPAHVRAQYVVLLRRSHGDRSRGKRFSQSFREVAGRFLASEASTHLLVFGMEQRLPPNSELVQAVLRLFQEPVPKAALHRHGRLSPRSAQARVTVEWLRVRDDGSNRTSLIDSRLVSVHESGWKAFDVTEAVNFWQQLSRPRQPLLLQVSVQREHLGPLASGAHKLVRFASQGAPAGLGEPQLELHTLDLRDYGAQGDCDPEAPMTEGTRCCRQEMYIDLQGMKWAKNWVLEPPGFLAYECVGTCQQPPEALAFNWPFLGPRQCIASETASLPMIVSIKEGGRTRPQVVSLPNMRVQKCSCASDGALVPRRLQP

`CCOC(=O)[C@H](Cc1ccccc1)NC(=O)CCC1CC(OC(=O)NCc2cccc3ccccc23)CC2(CCCC(COC(=O)NCC3CCCCC3)O2)O1` (stereo not given in full): the composite z-score in test [1] is 1.33; in test [3], 0.643; in test [4], 0.297; in test [5], -0.525; in [6], -0.0445; in test [7], 0.0596. The composite z-score in test [8] is -0.142; in test [9] it was 0.128; in [10], 0.746; in [11] it was -0.112; in test [13], 0.0713; in [14], -0.123. For the same compound, the composite z-score in test [15] is 0.0394; in [16] it was 0.745; in [17], 0.395; in [18], 1.18; in test [19] it was 0.54; in test [20] it was 0.702. The compound further registered a z-score in test [2] of -1.48. Moreover, in test [12], the composite Z-score is 0.878 (inactive).

For the compound `C#CCCCON=C1[C@H]2CCn3c(=O)n(Cc4cc5c(cc4Cl)OCO5)c(=O)n3[C@H]2[C@H](O)[C@@H]2O[C@H]12`, the composite z-score is 0.493 in test [1]; 0.711 in test [3]; -0.692 in [4]; -1.22 in [5]; -0.129 in test [6]; -0.273 in [7]. For the same compound, the composite z-score in test [8] was -0.162; in test [9], 0.526; in [10] it was 0.499; in [11], -0.252; in [13] it was -0.0178; in test [14], -0.106. For the same compound, the composite z-score in [15] is -0.0303; in [16], -0.138; in test [17], -0.122; in test [18] it was 0.431; in test [19], 0.424; in [20], 0.656. The z-score in [2] was 0.113. The composite Z-score in test [12] was -0.141 (inactive).

For `CCOC(=O)CCN1C(=O)[C@H]2[C@H]3[C@H](O)[C@H](O)CC(=NNC(=O)OCC)[C@H]3CC[C@H]2C1=O`, the composite z-score in test [1] is -0.0248; in [3], 0.679; in test [4] it was -0.842; in test [5], -1.67; in test [6] it was -0.1; in test [7], -0.0626. In addition, the composite z-score in test [8] is 0.121; in test [9], -0.0184; in test [10], -0.798; in test [11], -0.898; in [13], 0.0927; in test [14], -0.145. Also, the composite z-score in [15] is 0.505; in [16], 0.294; in test [17] it was -0.0069; in test [18], 0.398; in test [19], 1.27; in [20], -2.61. The compound further came in with a z-score in [2] of -2.37. Further, in test [12], the composite Z-score is -0.17 (inactive).

Consider `CCCNC(=O)OC[C@H]1O[C@H](CCON=C[C@@H](NS(=O)(=O)c2ccc(C)cc2)[C@H](C)C=CCC(=O)OC)C=C[C@@H]1Oc1ccc(OC)cc1`, for which the composite z-score in [1] was 0.186; in test [3] it was 0.65; in test [4] it was -1.21; in test [5], -1; in test [6], -0.117; in test [7] it was -0.138. Moreover, the composite z-score in test [8] is -0.0312; in test [9], 0.247; in test [10], 0.0462; in test [11], -0.413; in test [13], 0.0961; in test [14], -0.0158. The composite z-score is -0.437 in [15]; -0.192 in test [16]; -0.0407 in test [17]; 0.0713 in test [18]; 0.16 in [19]; -1.46 in test [20]. In test [2], this compound yielded a z-score of -1.65. Besides, the composite Z-score in [12] is -0.385 (inactive).

For `COC(=O)[C@H](C)NC(=O)CCC1CC(OC(=O)NCc2cccc3ccccc23)CC2(CCCC(COC(=O)NCc3cccc(C(F)(F)F)c3)O2)O1` (stereo not given in full), the composite z-score in test [1] was 1.32; in test [3], 0.925; in test [4], 1.1; in [5], 0.269; in [6], -0.0384; in test [7], -0.138. Besides, the composite z-score in test [8] is -0.23; in test [9], 0.208; in test [10], 0.292; in test [11], 0.845; in [13] it was 0.106; in [14], -0.0846. Also, the composite z-score was found to be 0.15 in [15]; 1.78 in [16]; 0.0331 in [17]; 1.31 in [18]; 0.293 in [19]; 1.12 in [20]. Moreover, the z-score in test [2] is -0.548. Moreover, the composite Z-score in test [12] is 0.15 (inactive).

Consider `CC(=O)OC[C@H]1O[C@H](CC=NOC(C)CN2CCCc3nc(C)c(C)cc32)C=C[C@@H]1OC(C)=O` (stereo not given in full), for which the composite z-score was 0.838 in [1]; 0.833 in test [3]; -0.651 in [4]; -1.2 in test [5]; 0.027 in test [6]; 0.261 in [7]. In addition, the composite z-score in [8] is 0.134; in test [9] it was 1; in [10], -0.0213; in [11] it was -0.0846; in test [13] it was 0.0591; in test [14], 0.0032. For the same compound, the composite z-score was 0.0124 in [15]; 0.0855 in [16]; 0.53 in [17]; 1.2 in [18]; 1.15 in test [19]; -0.152 in [20]. In test [2], this compound showed a z-score of -0.475. Besides, the composite Z-score in [12] was 1.01 (inactive).
